Measured values from the antibiotic and cytotoxicity screens of Wong et al. (2023).
Out of some 39,000 compounds screened, about 3,300 (8.5%) were called active. What follows is part of a selection rich in actives, with near analogues and random picks from the rest.

test system: HepG2; test: cytotoxicity call (relative viability < 0.9); settings: 10 µM

Compound | cytotoxicity call
C[C@@H]1CN([C@@H](C)CO)C(=O)c2cccc(NS(=O)(=O)c3cn(C)cn3)c2O[C@H]1CN(C)C(=O)NC1CCCCC1 | inactive
Nn1c(-c2ccncc2)n[nH]c1=S | inactive
C[C@H]1CN([C@@H](C)CO)C(=O)c2cc(C#CC3(O)CCCC3)cnc2O[C@H]1CN(C)S(=O)(=O)c1ccc(F)cc1 | inactive
C[C@@H](C(=O)N(C)C[C@H]1OCc2ccccc2-c2c(n(C)c3ccccc23)C(=O)N([C@@H](C)CO)C[C@@H]1C)c1ccccc1 | inactive
C[C@@H]1CN([C@H](C)CO)C(=O)c2cc(NS(=O)(=O)c3ccc(F)cc3)ccc2O[C@@H]1CN(C)Cc1ccc(Cl)c(Cl)c1 | inactive
COc1ccc(NC(=O)Nc2cccc3c2O[C@H](CN(C)Cc2ccc(C(F)(F)F)cc2)[C@@H](C)CN([C@@H](C)CO)C3=O)cc1 | inactive
CC(C)NC(=O)Nc1ccc2c(c1)C(=O)N([C@H](C)CO)C[C@@H](C)[C@H](CN(C)C(=O)Nc1cccc3ccccc13)OCCCC[C@H](C)O2 | inactive
CC(=O)NCc1c(I)c(NC(C)=O)c(I)c(C(=O)O)c1I | inactive
Cc1ccc(S(=O)(=O)Nc2ccc3c(c2)C(=O)N([C@@H](C)CO)C[C@H](C)[C@H](CN(C)Cc2ccc(C(F)(F)F)cc2)O3)cc1 | inactive
C[C@@H]1CN([C@@H](C)CO)C(=O)c2cccc(NS(C)(=O)=O)c2O[C@@H]1CN(C)Cc1ccc(C(F)(F)F)cc1 | inactive
Nc1ccn([C@@H]2C[C@@H](O)[C@H](CO)O2)c(=O)n1 | inactive
C[C@@H]1CN([C@H](C)CO)C(=O)Cc2cc(NS(C)(=O)=O)ccc2O[C@@H]1CN(C)Cc1ccc2c(c1)OCO2 | inactive
C[C@H]1CCCCO[C@H](CN(C)S(=O)(=O)c2cn(C)cn2)[C@@H](C)CN([C@@H](C)CO)C(=O)c2cc(NC(=O)CCCN(C)C)ccc2O1 | inactive
Cc1ccc(Nc2nc(-c3ccc(C)cc3)c(C)s2)cc1 | inactive
O=C(N[C@@H](c1ccccc1)c1ccc2ccccc2n1)C1CCN(Cc2cccc(C(F)(F)F)c2)CC1 | inactive
CC(=O)N(O)CCC[C@H]1NC(=O)CNC(=O)CNC(=O)CNC(=O)[C@@H](CCCN(O)C(C)=O)NC(=O)[C@@H](CCCN(O)C(C)=O)NC1=O | inactive
Nc1nc(=O)c2nc(CNc3ccc(C(=O)NC(CCC(=O)O)C(=O)O)cc3)cnc2[nH]1 (centres undefined) | inactive
Clc1ccc(C(Cn2ccnc2)OCc2ccsc2Cl)c(Cl)c1 (centres undefined) | inactive
CCCNC(=O)N[C@H]1C=C[C@@H](CC(=O)N2CCN(C)CC2)O[C@@H]1CO | inactive
CN1CCCC1c1cccnc1.O=C(O)C(O)C(O)C(=O)O.O=C(O)C(O)C(O)C(=O)O (centres undefined) | inactive
C[C@@H]1CN([C@@H](C)CO)C(=O)Cc2cc(NC(=O)CCCCCC(=O)Nc3ccccc3N)ccc2O[C@H]1CN(C)S(C)(=O)=O | inactive
COc1ccc(NC(=O)Nc2cccc3c2O[C@H](CN(C)Cc2ccc(-c4ccccc4)cc2)[C@@H](C)CN([C@@H](C)CO)C3=O)cc1 | active
C[C@@H]1CCCCO[C@H](CN(C)C(=O)Nc2ccc(F)cc2)[C@@H](C)CN([C@@H](C)CO)C(=O)c2cc(NC(=O)Nc3ccc(C(F)(F)F)cc3)ccc2O1 | inactive
COCC(=O)N1CC[C@]2(CC1)CN([C@H](CO)c1c2c2ccc(cc2n1C)OC)C(=O)Cc1ccccc1 | active
Cc1cccc(CN(C)C[C@@H]2Oc3ncc(-c4cccc(C(F)(F)F)c4)cc3C(=O)N([C@H](C)CO)C[C@@H]2C)c1 | inactive
COCC(=O)N1CC[C@]2(CC(C(=O)NCc3cnc(C)cn3)=NO2)C1 | inactive
Cc1nc(S(=O)(=O)N[C@H]2CCS(=O)(=O)C2)cn1C | active

Compound | cytotoxicity call
CC(C)OC(=O)c1cn(Cc2c(F)cccc2F)c2sc(-c3ccc(NC(=O)C(C)C)cc3)c(CN(C)Cc3ccccc3)c2c1=O | active
Cc1nc(COP(=O)(O)O)cc2c1[O][Mn][O]c1c(cc(COP(=O)(O)O)nc1C)CN(CC(=O)O)CCN(CC(=O)O)C2 | inactive
O=C(C[C@@H]1CC[C@@H]2[C@H](COC[C@@H](O)CN2S(=O)(=O)c2ccccc2)O1)N1CCc2ccccc2C1 | inactive
C[C@@H]1CN([C@@H](C)CO)C(=O)Cc2cc(NS(=O)(=O)c3ccc(F)cc3)ccc2O[C@H]1CN(C)Cc1ccc(Oc2ccccc2)cc1 | inactive
O=C(N/N=C/[C@H](O)[C@@H](O)[C@H](O)[C@H](O)CO)c1ccccn1 | inactive
C[C@@H]1CCCCO[C@H](CN(C)Cc2ccc(C(F)(F)F)cc2)[C@@H](C)CN([C@@H](C)CO)C(=O)c2cc(NC(=O)NC3CCCCC3)ccc2O1 | active
Cc1noc(C)c1S(=O)(=O)Nc1ccc2c(c1)C(=O)N([C@H](C)CO)C[C@@H](C)[C@H](CN(C)CC1CC1)O2 | inactive
CCS(=O)(=O)NCC[C@H]1CC[C@@H](NS(=O)(=O)c2ccccc2C)[C@H](CO)O1 | inactive
COc1ccc(CN(C)C[C@@H]2Oc3ccc(NC(=O)Nc4cccc5ccccc45)cc3C(=O)N([C@H](C)CO)C[C@H]2C)cc1 | inactive
Cn1c(=O)c(C(=O)NCCO)c(O)c2ccccc21 | inactive
C[C@H](CO)N1C[C@H](C)[C@H](CN(C)S(=O)(=O)c2ccc(Oc3ccccc3)nc2)OCc2cnnn2CCCC1=O | inactive
COCC#Cc1ccc([C@@H]2[C@@H](CO)N3C(=O)CN(C(=O)c4cccnc4)C[C@H]23)cc1 | inactive
C[C@@H]1CN([C@@H](C)CO)C(=O)c2cc(NC(=O)Nc3cccc4ccccc34)ccc2O[C@@H](C)CCCCO[C@H]1CN(C)CC1CCCCC1 | active
C[C@H]1CN([C@@H](C)CO)C(=O)c2cc(NC(=O)NC3CCCCC3)ccc2O[C@H]1CN(C)C(=O)Nc1ccc(C(F)(F)F)cc1 | inactive
O=C(CCCCCCC(=O)Nc1ccc([C@@H]2O[C@H](CSc3ccncc3)C[C@H](c3ccccc3)O2)cc1)NO | inactive
COc1ccc(S(=O)(=O)N(C)C[C@H]2OCCCC[C@H](C)Oc3ccc(NC(=O)Nc4c(C)noc4C)cc3C(=O)N([C@@H](C)CO)C[C@@H]2C)cc1 | active
Cc1ccc(S(=O)(=O)Nc2ccc3c(c2)C(=O)N([C@H](C)CO)C[C@H](C)[C@H](CN(C)C(=O)c2ccccc2)OCCCC[C@@H](C)O3)cc1 | inactive
CCCNC(=O)c1cc2c(c(-c3cccc(-c4cccc(OC)c4)c3)n1)[C@H](CCO)N([S@@](=O)C(C)(C)C)C2 | inactive
C[C@@H]1CN([C@H](C)CO)C(=O)c2cc(NC(=O)Nc3ccc(C(F)(F)F)cc3)ccc2O[C@H]1CN(C)Cc1ccccc1 | active
CN(C)S(=O)(=O)N1C[C@H]2C[C@H](C(=O)Nc3cccnc3)[C@@H](C1)O2 | inactive
C[C@@H]1CCCCO[C@H](CN(C)CC2CC2)[C@H](C)CN([C@@H](C)CO)C(=O)c2cc(NC(=O)Nc3cccc4ccccc34)ccc2O1 | inactive
C[C@@H]1CCCCO[C@H](CN(C)Cc2ccc3c(c2)OCO3)[C@H](C)CN([C@@H](C)CO)C(=O)c2cc(NC(=O)Nc3cccc4ccccc34)ccc2O1 | active
C[C@@H]1CCCCO[C@H](CN(C)Cc2ccc(C(F)(F)F)cc2)[C@@H](C)CN([C@@H](C)CO)C(=O)c2cc(NC(=O)Nc3ccc(F)cc3)ccc2O1 | active
C[C@@H]1O[C@@H](O[C@@H]2CC[C@@]3(C)[C@@H](CC[C@]4(C)[C@@H]3CC=C3[C@@H]5CC(C)(C)CC[C@]5(C(=O)O[C@@H]5O[C@H](CO[C@@H]6O[C@H](CO)[C@@H](O)[C@H](O)[C@H]6O)[C@@H](O)[C@H](O)[C@H]5O)CC[C@]34C)[C@]2(C)CO)[C@H](O)[C@H](O[C@@H]2OC[C@@H](O)[C@H](O)[C@H]2O)[C@H]1O | inactive
C[C@H](CO)N1C[C@H](C)[C@@H](CN(C)Cc2ccccc2)Oc2ccc(NS(=O)(=O)c3cn(C)cn3)cc2C1=O | inactive
CO[C@H](CN(C)S(=O)(=O)c1cn(C)cn1)[C@H](C)CN(C(=O)Nc1ccc(C(F)(F)F)cc1)[C@@H](C)CO | inactive
O=C(C[C@@H]1CC[C@H]2[C@@H](COC[C@@H](O)CN2C(=O)Nc2ccc(Cl)c(Cl)c2)O1)NCc1ccncc1 | inactive

Compound | cytotoxicity call
O=C(O)c1nn(Cc2ccccc2)nc1C(=O)O | active
C=CC1=C(C(=O)O)N2C(=O)C(NC(=O)C(=NOCC(=O)O)c3csc(N)n3)C2SC1 (centres undefined) | active
C[C@@H]1CN([C@H](C)CO)C(=O)c2c(c3ccccc3n2C)-c2ccccc2CO[C@@H]1CN(C)Cc1cccc2c1OCCCO2 | inactive
C[C@H](CO)N1C[C@H](C)[C@@H](CN(C)Cc2ccc(Cl)c(Cl)c2)OCCCC[C@H](C)Oc2ccc(NC(=O)Nc3ccccc3)cc2C1=O | active
COc1ccc(S(=O)(=O)N(C)C[C@H]2Oc3ccc(NS(=O)(=O)c4cn(C)cn4)cc3C(=O)N([C@H](C)CO)C[C@@H]2C)cc1 | inactive
O=C(C[C@@H]1C[C@H]2c3cc(NC(=O)NC4CCCC4)ccc3O[C@H]2[C@H](CO)O1)NCCN1CCCCC1 | inactive
C[C@H](CO)N1C[C@H](C)[C@H](CN(C)Cc2ccc(C(=O)Nc3ccccc3N)cc2)Oc2ccc(NC(=O)C3CCCCC3)cc2CC1=O | inactive
COc1ccc(S(=O)(=O)N(C)C[C@H]2Oc3c(NS(=O)(=O)c4ccc(C)cc4)cccc3C(=O)N([C@H](C)CO)C[C@H]2C)cc1 | inactive
C[C@@H]1CN([C@H](C)CO)C(=O)c2cc(NC(=O)Nc3ccc(F)cc3)ccc2O[C@H]1CN(C)Cc1ccc(-c2ccccc2)cc1 | inactive
CC(C)NC(=O)Nc1ccc2c(c1)C(=O)N([C@@H](C)CO)C[C@H](C)[C@@H](CN(C)S(=O)(=O)c1cccs1)O2 | inactive
O=c1[nH]c(=O)n(C2CC(O)C(CO)O2)cc1F (centres undefined) | active
COc1ccc(NC(=O)Nc2cccc3c2O[C@H](CN(C)C(=O)Nc2ccc(C(F)(F)F)cc2)[C@H](C)CN([C@H](C)CO)C3=O)cc1 | inactive
O=c1ccc(-c2ccncc2)n[nH]1 | inactive
Cc1ccc(S(=O)(=O)N(C)C[C@@H]2Oc3ccc(NC(=O)CCCN(C)C)cc3C(=O)N([C@H](C)CO)C[C@@H]2C)cc1 | inactive
C[C@@H]1CN([C@@H](C)CO)C(=O)c2cc(NC(=O)Nc3ccc4c(c3)OCO4)ccc2O[C@@H]1CN(C)S(C)(=O)=O | inactive
COCOc1ccc2cc(Br)ccc2c1-c1c(OCOC)ccc2cc(Br)ccc12 | active
CCC(C)C(=O)OC1CC(C)C=C2C=CC(C)C(CCC3CC(O)CC(=O)O3)C21 (centres undefined) | inactive
COc1ccc(CN(C)C[C@@H]2Oc3ccc(NC(=O)Nc4cccc5ccccc45)cc3C(=O)N([C@@H](C)CO)C[C@H]2C)cc1 | inactive
OC[C@H]1O[C@@H](n2cnc3c(N[C@@H]4CCOC4)ncnc32)[C@H](O)[C@@H]1O | inactive
CCC1OC(=O)CC(O)C(C)C(OC2OC(C)C(O)C(N(C)C)C2O)C(CCN2CC(C)CC(C)C2)CC(C)C(=O)C=CC(C)=CC1COC1OC(C)C(O)C(OC)C1OC (centres undefined) | active
Cc1ccc(S(=O)(=O)N(C)C[C@@H]2OCCCC[C@H](C)Oc3ccc(NC(=O)CCC(F)(F)F)cc3C(=O)N([C@@H](C)CO)C[C@@H]2C)cc1 | active
CN(C)CC(=O)N[C@@H]1CC[C@H](CCNS(=O)(=O)c2ccccc2)O[C@H]1CO | inactive
C[C@@H]1CN([C@@H](C)CO)C(=O)c2cccc(NC(=O)C3CCCCC3)c2O[C@@H]1CN(C)S(=O)(=O)c1cn(C)cn1 | inactive
C[C@H]1CCCCO[C@@H](CN(C)Cc2ccc3c(c2)OCO3)[C@@H](C)CN([C@@H](C)CO)C(=O)c2cc(NS(=O)(=O)c3ccccc3)ccc2O1 | inactive
C[C@H](CO)N1C[C@H](C)[C@H](CN(C)C(=O)Nc2ccc(C(F)(F)F)cc2)Oc2c(NC(=O)Nc3ccc(F)cc3)cccc2C1=O | inactive
